# Experimental data taken from PubChem BioAssay AID2472 (National Center for Advancing Translational Sciences (NCATS), 2010).
# The whole screen tested about 290,000 compounds, of which about 2,000 (0.69%) were called active. Only a selection was taken, and actives are over-represented in it overall. Unmarked numbers belong to inactive results. Cut-off read from the data, not from the text of the source: active = activity change below about -30%; inactive = the rest, inconclusive results apart.
# Experiment: qHTS Assay for Inhibitors of Fructose-1,6-bisphosphate Aldolase from Giardia Lamblia: Coupling assay counterscreen
# Settings: coupling enzyme system counterscreen, AmpLite Red fluorescence; at 58.2 µM (top of the series)
# Procedure, shortened: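 Final compound at 57.5 uM, incubated 10 min at RT with coupling enzyme reagent (glyceraldehyde-3-phosphate), then 20 min with substrate and AmpLite Red detection. Fluorescence read at 525/598 nm; tests interference with the coupling assay, not aldolase inhibition.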
# % is set by controls: 0 for no effect and ±100 for the full control effect.
row,SMILES,"activity change, negative = inhibition"
1,CC[C@@H](C)[C@H](NC(=O)CCc1c(C)c2cc3c4c(oc3c(C)c2oc1=O)CCCC4)C(=O)O,0.476%
2,CCN1CCN(c2sc(S(C)(=O)=O)nc2S(=O)(=O)c2ccc(Cl)cc2)CC1,1.03%
3,Cc1ccc(S(=O)(=O)c2c(N)n(C)c3nc4ccccc4nc23)cc1,-4.65%
4,Cc1cccc2c3c(ccc12)C1=C(C(=O)C3=O)C(C)CO1 (stereo not drawn),-60.2% (active)
5,C=CCn1cc(Cl)cc(C(=O)Nc2ccccc2)c1=O,0.816%
6,O=c1ccc2cc(S(=O)(=O)Nc3ccccc3F)ccc2o1,2.93%
7,Cc1ccc(C2C3=C(Nc4[nH]n(-c5ccccc5)c(=O)c42)c2ccccc2C3=O)cc1 (stereo not drawn),-44% (active)
8,CC(C)(O/N=C(\C(=O)N[C@@H]1C(=O)N2C(C(=O)[O-])=C(C[n+]3ccccc3)CS[C@@H]12)c1csc(N)n1)C(=O)O,1.97%
9,COc1ccc(N2CCN(C(C)=C3C(=O)c4ccccc4C3=O)CC2)cc1,-5.52%
10,CCOC(=O)c1cc2n(c1N)-c1ccccc1C2=O,-30.6% (active)
11,C[n+]1ccc(/C=C/c2c[nH]c3ccccc23)cc1,-48.5% (active)
12,O=C1C(Cl)=C(N2CCOCC2)C(=O)N1c1ccccc1,4.18%
13,COc1cc(-c2c(-c3ccc4c(c3)OCO4)noc2C)ccc1F,4.94%
14,COc1ccc(CNC(=O)C(C)NCc2ccccc2Cl)cc1 (stereo not drawn),-0.161%
15,O=S(=O)(Nc1ccc2nc(-c3ccco3)[nH]c2c1)c1ccccc1,-35.1% (active)
16,C=CC(C1=CC(=O)C=CC1=O)c1ccc(O)cc1 (stereo not drawn),-27%
17,COCc1cc(C)n(CC(=O)NCC2CCCO2)c(=O)c1C#N (stereo not drawn),0.717%
18,COC(=O)CC1c2ccccc2C(Cc2ccc(OC)cc2)=C(C)N1C(=O)OC (stereo not drawn),-0.16%
19,COC(=O)C/C=C/[C@@H](C)[C@H](NC(=O)OCC(Cl)(Cl)Cl)c1ccccc1,-1.95%
20,O=C(NCc1ccccc1Cl)c1ccc2c(=O)n(CC3CCCO3)c(=S)[nH]c2c1 (stereo not drawn),2.3%

row,SMILES,"activity change, negative = inhibition"
1,COc1cc(Cl)c(C)cc1NC(=O)CN1CCCCCC1,0.688%
2,Cc1cc(Br)ccc1NC(=S)NC1CCCC1,2.32%
3,CC(C(=O)NCCc1ccc(S(N)(=O)=O)cc1)N1C(=O)CC(C)(C)Sc2ccccc21 (stereo not drawn),5.69%
4,CC(=O)Nc1ccc(NC(=O)C2CCCN(S(=O)(=O)c3ccc(Cl)cc3)C2)cc1 (stereo not drawn),1.51%
5,COc1cccc(CC2(CO)CCCN(CC3=Cc4cc(OC)ccc4OC3)C2)c1 (stereo not drawn),-1.06%
6,Cc1ccc(OCC(=O)NC(C)c2ccccc2)c([N+](=O)[O-])n1 (stereo not drawn),0.28%
7,CCN1C(=O)c2cccc3c(S(=O)(=O)Nc4ccccc4O)ccc1c23,-10.8%
8,CC(=O)NC1CCN(CC(=O)Nc2nccs2)CC1,-1.15%
9,Cc1cccc(C(=O)Nc2ccc(C(=O)/C=C/c3cccs3)cc2)c1,-6.98%
10,COc1ccc(-c2ccc(OC)c(C3C4C=CCC(C)C4C(=O)N3Cc3ccccc3)c2)cc1C (stereo not drawn),-0.316%
11,COc1ccc2cc(S(=O)(=O)Nc3ccccn3)ccc2c1,0.329%
12,COc1ccc2c(c1)N(C)/C(=C1/SC(=S)N(NC(C)=O)C1=O)S2,-2.99%
13,Cc1nn(-c2ccccc2)c(Cl)c1/C=C/C(=O)c1ccc(O)cc1,6.85%
14,O=C(N/N=C/c1c[nH]c2ccccc12)c1ccccc1O,1.26%
15,C#CCN1C(=O)C(O)(CC(=O)c2cc(OC)ccc2OC)c2ccccc21 (stereo not drawn),2.24%
16,Oc1ccc2ccccc2c1C=Nc1ccccc1,-34.9% (active)
17,COc1ccc2[nH]cc(CCNc3ncnc4ccc(-c5ccccc5CN(C)C)cc34)c2c1,-1.31%
18,Cc1ccc(OCC(=O)NCCCNC(=O)c2cccnc2)cc1C,-0.615%
19,CNC(=O)C1(C)C=CC2(CCCCC2)N1C(C)=O (stereo not drawn),-1.27%
20,COc1ccc(C2/C=C\CN(Cc3ccco3)C(C)C(=O)N2Cc2ccc(F)cc2)cc1 (stereo not drawn),-1.36%

row,SMILES,"activity change, negative = inhibition"
1,NS(=O)(=O)c1cccc(NC(=O)CC23CC4CC(CC(Br)(C4)C2)C3)c1,-0.295%
2,C=C(C(C)=O)C(O)c1cccs1 (stereo not drawn),2.11%
3,Cc1ccc(NC(=O)CN2C(=O)NC(C)(c3ccc(Cl)cc3)C2=O)c(Br)c1 (stereo not drawn),8.8e-05%
4,c1coc(-c2nc3nc4ccccc4n3nc2-c2ccco2)c1,-45.8% (active)
5,N#CC1=C(N)Oc2[nH]c(=S)[nH]c(=O)c2C12C(=O)Nc1ccccc12 (stereo not drawn),-33.1% (active)
6,Oc1cc(O)c2c(c1)OC(c1ccc(O)c(O)c1)C(O)C2 (stereo not drawn),-34.5% (active)
7,Cc1ccc(-c2ccnc3[nH]n(-c4ccccc4)c(=O)c23)cc1,2.09%
8,CCN(CC)c1ccc(C(=O)Nn2c(C)nc3ccccc3c2=O)cc1,2.59%
9,Cc1ccc(OCC(=O)Nc2ccccc2Sc2ccc(Cl)cc2)c([N+](=O)[O-])n1,-30.3% (active)
10,COC(=O)N/N=C/c1cn(CCCOc2ccc(C)cc2)c2ccccc12,-8.57%
11,CCOc1cc(-c2cc(-c3ccc(NC(C)=O)cc3)nc(N)c2C#N)ccc1O,-0.764%
12,Clc1ccccc1CSc1nnc(-c2ccco2)c(-c2ccco2)n1,-6.43%
13,CC1=C(C(N)=O)C(c2ccc(F)cc2)n2nc(CCCO)nc2N1 (stereo not drawn),-0.212%
14,O=[N+]([O-])c1cccc2ncccc12,0.0628%
15,NC(=O)C1CCN(C(=O)CC2C(=O)NCCN2Cc2cccc(Oc3ccccc3)c2)CC1 (stereo not drawn),-8.79%
16,CC(=O)N(C1=C(Cl)C(=O)c2ccccc2C1=O)c1ccc(C(=O)O)cc1,-85.1% (active)
17,COc1ccc(-c2c3c(=O)n(C)c(=O)n(C)c3cn2NC(C)=O)cc1,-2.71%
18,CCOc1ccc(CCNC(=O)Nc2ccccc2)cc1OCC,1.61%
